This note sets out measurements from PubChem BioAssay (NCATS).

Inconclusive results are not listed. A number with no mark means an inactive call. Calls of active or inactive are those of the source. Calls come from the whole dose curve; as a rule, active = well fitted curve in the direction sought with a large enough effect; inconclusive = small, poorly fitted or top-dose-only effect, or another doubt; inactive = no such curve, though single readings can be large; an effect the other way counts as inactive or inconclusive.

In one experiment the test system is NIH3T3. The experiment is described as follows: qHTS assay to identify novel small-molecules to repurpose for Merkel cell carcinoma treatment (AID 1296009). Note: nearly all actives have a fitted effect of over 60% in size. As to conditions: MCC and control cell lines, CellTiter-Glo viability, 72 h; at 44.8 µM (top of the series) unless noted. Summed up: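 Cells were incubated with compound for 72 hr at 37 degree celsius before CellTiter-Glo addition. Luminescence was normalized with no-cell wells as full cytotoxicity and DMSO as baseline.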
On the technique in general: In qHTS, concentration-response curves come from the screen itself.

The next experiment concerns C33A. Description: Primary qHTS to identify gynecologic anti-cancer compounds using libraries of approved drugs and bioactive compounds (AID 1345084). Note: nearly all actives have a fitted effect of over 55% in size. Note: potency is the fitted concentration of half-maximal effect. As to conditions: Gynecologic cancer cell panel viability, ATPlite luminescence, 48 h; series mostly up to 57.5 µM. The essentials: (§1)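 ATP-based viability (ATPlite), 1,000 cells/well, 16 h pre-incubation, 48 h compound at 37 C, 5% CO2, 15 min RT before read.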

The test system of another experiment is CAOV3. The description is as above. Conditions: Gynecologic cancer cell panel viability, ATPlite luminescence, 48 h; series mostly up to 57.5 µM. Summed up:
as §1
A general note: Cellular ATP, detected with luciferase, serves as a proxy for viable cell number.

The subject of another experiment is CASKI. The description is as above. Conditions: Gynecologic cancer cell panel viability, ATPlite luminescence, 48 h; series mostly up to 57.5 µM. The essentials:
as §1

A further experiment concerns Es-2. Described as above. As to conditions: Gynecologic cancer cell panel viability, ATPlite luminescence, 48 h; series mostly up to 57.5 µM. The essentials: as §1
For another experiment, the system named is HeLa. Described as above. As to conditions: Gynecologic cancer cell panel viability, ATPlite luminescence, 48 h; series mostly up to 57.5 µM. Summed up:
as §1

Another experiment relates to Hek293T. Described as above. Conditions: Gynecologic cancer cell panel viability, ATPlite luminescence, 48 h, control line for the selectivity index; series mostly up to 57.5 µM. The essentials: as §1
The test system of a further experiment is JEG-3. Described as above. As to conditions: Gynecologic cancer cell panel viability, ATPlite luminescence, 48 h; series mostly up to 57.5 µM. The essentials: as §1
The subject of another experiment is OV90. The description is as above. As to conditions: Gynecologic cancer cell panel viability, ATPlite luminescence, 48 h; series mostly up to 57.5 µM. Summed up:
as §1

The test system of another experiment is PA-1. The description is as above. Conditions: Gynecologic cancer cell panel viability, ATPlite luminescence, 48 h; series mostly up to 57.5 µM. Summed up:
as §1

The subject of the next experiment is Tov-21-G. The experiment is described as above. Conditions: Gynecologic cancer cell panel viability, ATPlite luminescence, 48 h; series mostly up to 57.5 µM. Summed up: as §1
A further experiment deals with Tov112D. The description is as above. As to conditions: Gynecologic cancer cell panel viability, ATPlite luminescence, 48 h; series mostly up to 57.5 µM. The essentials: as §1
Another experiment relates to SKOV3. The experiment is described as above. As to conditions: Gynecologic cancer cell panel viability, ATPlite luminescence, 48 h; series mostly up to 57.5 µM. Summed up:
as §1

Turning to `CCOc1ncc(S(=O)(=O)N2CCN(CC)CC2)cc1-c1nc2c(CC)n(CCOC)nc2c(=O)[nH]1`, the call with NIH3T3 and in the experiment with CASKI was inactive. Besides, the Potency result with C33A, in the experiment with CAOV3, in the experiment on Es-2, in the experiment with HeLa, with Hek293T and with JEG-3 was “inactive” each time. The Potency result in the experiment with OV90, with PA-1, with Tov-21-G and with Tov112D was “inactive” each time.

Consider `COc1ccc(OC)c(C2C(C#N)=C(N)Oc3n[nH]c(-c4ccc5ccccc5c4)c32)c1` (stereo unspecified), for which the molecule was called inactive in the experiment on NIH3T3 and in the experiment with CASKI. The Potency entry with C33A, in the experiment on CAOV3, in the experiment on Es-2, in the experiment on HeLa, in the experiment on Hek293T and in the experiment with JEG-3 was “inactive” throughout. The Potency result in the experiment with OV90, in the experiment with PA-1, with Tov-21-G and with Tov112D was “inactive” throughout.

Take `COc1c(-c2ccc(O)cc2)cc(OC)c2c1oc1cc(O)c(OC3OC(CO)C(O)C3O)cc12` (stereo unspecified): the outcome in the experiment with NIH3T3 is “inactive [at 17.4 µM]”. Further, the Potency entry in the experiment with C33A, in the experiment on CAOV3, in the experiment on Es-2, in the experiment with HeLa, in the experiment with Hek293T and in the experiment with JEG-3 was “inactive” each time. Moreover, the Potency result in the experiment with OV90, in the experiment with PA-1, in the experiment with Tov-21-G and in the experiment on Tov112D was “inactive” each time. Moreover, the molecule was called inactive with CASKI.

For `COc1ccc([C@H]2OC[C@H]3[C@@H]2CO[C@@H]3c2ccc(O[C@@H]3O[C@H](CO)C(O)[C@H](O)[C@H]3O)c(OC)c2)cc1OC` (stereo partly specified), the outcome in the experiment on NIH3T3 is “inactive [at 17.4 µM]”. Besides, the Potency result in the experiment with C33A, in the experiment with CAOV3, in the experiment on Es-2, with HeLa, with Hek293T and in the experiment on OV90 was “inactive” each time. Also, the Potency result in the experiment on PA-1, in the experiment with Tov-21-G and with Tov112D was “inactive” each time. The molecule was called inactive in the experiment on CASKI.

With `C=CC(C)(O)CCC1C(C)(O)CCC2C(C)(C)CCCC21C` (stereo unspecified), the outcome in the experiment with NIH3T3 and with CASKI was inactive. In addition, the Potency entry in the experiment on C33A, with CAOV3, in the experiment on Es-2, in the experiment on HeLa, in the experiment on Hek293T and with JEG-3 was “inactive” in each case. The Potency entry in the experiment with OV90, with PA-1, with Tov-21-G and in the experiment with Tov112D was “inactive” in each case.

Turning to `CC1(C)CC[C@]2(C(=O)O)CC[C@]3(C)C(=CCC4[C@@]5(C)C(=O)C[C@H](O)[C@@](C)(CO)C5CC[C@]43C)[C@@H]2C1` (stereo partly specified), in the experiment on NIH3T3, the outcome is “inactive [at 17.4 µM]”. The Potency entry with C33A, with CAOV3, in the experiment with Es-2, in the experiment on HeLa, with Hek293T and in the experiment with JEG-3 was “inactive” each time. The Potency entry with OV90, in the experiment on SKOV3, with Tov-21-G and with Tov112D was “inactive” each time. Besides, in the experiment on CASKI, the molecule was called inactive.

On to `CC(C)CC[C@@H](O)[C@](C)(O)[C@H]1CC[C@@]2(O)C3=CC(=O)[C@@H]4C[C@@H](O)[C@@H](O)C[C@]4(C)[C@H]3CC[C@]12C`, for which the call in the experiment on NIH3T3 and in the experiment with CASKI was inactive. The Potency result with C33A, in the experiment on CAOV3, in the experiment on Es-2, with HeLa, with Hek293T and in the experiment on JEG-3 was “inactive” in each case. For the same molecule, the Potency result in the experiment with OV90, in the experiment with PA-1, in the experiment on Tov-21-G and in the experiment with Tov112D was “inactive” each time.

In the case of `Cc1ccc2[nH]c(=O)c(C3=NN(C(=O)CCC(=O)O)C(c4ccc(Br)cc4)C3)c(-c3ccccc3)c2c1` (stereo unspecified), the call in the experiment with NIH3T3 and in the experiment on CASKI was inactive. In addition, the Potency result with C33A, in the experiment on CAOV3, with Es-2, with HeLa, in the experiment on Hek293T and in the experiment on JEG-3 was “inactive” throughout. The Potency result in the experiment with OV90, with PA-1, with Tov-21-G and in the experiment on Tov112D was “inactive” in each case.

Take `O=C(O)c1ccnc2cc(-c3nc4ccccc4n3CCN3CCCCC3)sc12`: the outcome in the experiment on NIH3T3 and with CASKI was inactive. The Potency entry in the experiment on C33A, with CAOV3, in the experiment on Es-2, in the experiment with HeLa, with Hek293T and with JEG-3 was “inactive” each time. The Potency result in the experiment on OV90, with PA-1, in the experiment on Tov-21-G and with Tov112D was “inactive” each time.

For the molecule `C=C1CCC2[C@@](C)(C(=O)O)CCC[C@@]2(C)[C@@H]1CCc1ccoc1` (stereo partly specified), the call in the experiment on NIH3T3 and in the experiment on CASKI was inactive. Further, the Potency result in the experiment with C33A, with CAOV3, in the experiment on Es-2, in the experiment with HeLa, with Hek293T and in the experiment on JEG-3 was “inactive” throughout. Also, the Potency entry with OV90, in the experiment with PA-1, with Tov-21-G and in the experiment on Tov112D was “inactive” each time.

In the case of `CC1=C[C@H](O)[C@H]2C(C)(C)CCC[C@]2(C)[C@@]1(O)CO`, the call in the experiment with NIH3T3 and in the experiment on CASKI was inactive. In addition, the Potency entry with C33A, with CAOV3, with Es-2, in the experiment on HeLa, in the experiment on Hek293T and with JEG-3 was “inactive” in each case. The Potency entry in the experiment with OV90, in the experiment with PA-1, with Tov-21-G and in the experiment with Tov112D was “inactive” in each case.

In the case of `Cc1occc1C(=O)n1ccnc1`, the molecule was classed as inactive in the experiment with NIH3T3 and in the experiment on CASKI. The Potency result in the experiment on C33A, in the experiment on CAOV3, with Es-2, in the experiment with HeLa, in the experiment with Hek293T and with JEG-3 was “inactive” in each case. Moreover, the Potency result with OV90, with PA-1, in the experiment with Tov-21-G and in the experiment on Tov112D was “inactive” throughout.

Turning to `C#CCCCn1cc(-c2cccc3c2N[C@@H](C)CC(=O)N3)cn1`, the molecule was called inactive with NIH3T3 and in the experiment with CASKI. The Potency entry with C33A, in the experiment on CAOV3, in the experiment with Es-2, in the experiment on Hek293T, in the experiment on JEG-3 and in the experiment on OV90 was “inactive” throughout. Also, the Potency result in the experiment with PA-1, with Tov-21-G and with Tov112D was “inactive” throughout. Moreover, in the experiment on HeLa, the Potency was 28.2 µM (active).

Regarding `O=C(/C=C/N1C[C@@H]2C[C@@H]1CN2c1ccccn1)c1ccccc1O`, the result in the experiment with NIH3T3 and in the experiment with CASKI was inactive. For the same molecule, the Potency result with C33A, in the experiment with CAOV3, in the experiment with Es-2, in the experiment on HeLa, in the experiment with Hek293T and in the experiment with JEG-3 was “inactive” each time. Also, the Potency result in the experiment on OV90, in the experiment on PA-1, in the experiment with Tov-21-G and in the experiment on Tov112D was “inactive” throughout.

With `COc1ccc(C(=O)NCc2cc(C(C)C)no2)cc1OC1CCN(C)CC1`, the molecule was classed as inactive in the experiment on NIH3T3 and in the experiment with CASKI. Moreover, the Potency result in the experiment on C33A, with CAOV3, with Es-2, in the experiment with HeLa, in the experiment on Hek293T and in the experiment on JEG-3 was “inactive” throughout. The Potency result with OV90, in the experiment on PA-1, in the experiment on Tov-21-G and in the experiment with Tov112D was “inactive” each time.

As for `C[C@@]1(O)[C@H](O)[C@@H](CO)O[C@H]1n1cnc2c(=O)[nH]c(N)nc21`, the molecule was classed as inactive with NIH3T3 and in the experiment on CASKI. Further, the Potency result with C33A, with CAOV3, in the experiment with Es-2, in the experiment on HeLa, with Hek293T and in the experiment on JEG-3 was “inactive” throughout. The Potency result in the experiment on OV90, in the experiment with PA-1, in the experiment with Tov-21-G and with Tov112D was “inactive” in each case.
